# Screening results: PubChem BioAssay, National Center for Advancing Translational Sciences (NCATS)
# ALDH1A1 block: inhibitors of human aldehyde dehydrogenase 1A1. actives 7.3% (n = 220,000). Potency, µM (doses to about 75.3 µM), for the others: top-dose activity, negative = inhibition, most hits filed as inhibitors. Purified ALDH1A1, NADH fluorescence, propionaldehyde substrate. P00352; active = well fitted inhibition curve with a large enough effect, not every such curve was filed as active; inconclusive = small, poorly fitted or top-dose-only effect, or another doubt; inactive = no such curve, though single readings can be large or run the other way;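 also: potency is read from the fitted curve at half-maximal effect; plate controls were no enzyme wells and a reference inhibitor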
# HPGD inh: HPGD (human) dehydrogenase inhibition. P15428. purified HPGD, NADH fluorescence kinetic, PGE2 substrate. Potency, µM, for the others: top-dose activity change, negative = inhibition, hits mostly inhibitors. actives 4.3% (n = 150,000). AID 894; active = well fitted inhibition curve with a large enough effect, not every such curve was filed as active; inconclusive = small, poorly fitted or top-dose-only effect, or another doubt; inactive = no such curve, though single readings can be large or run the other way; also: potency is read from the fitted curve at half-maximal effect
# Target sequence (P15428 whole entry, looked up): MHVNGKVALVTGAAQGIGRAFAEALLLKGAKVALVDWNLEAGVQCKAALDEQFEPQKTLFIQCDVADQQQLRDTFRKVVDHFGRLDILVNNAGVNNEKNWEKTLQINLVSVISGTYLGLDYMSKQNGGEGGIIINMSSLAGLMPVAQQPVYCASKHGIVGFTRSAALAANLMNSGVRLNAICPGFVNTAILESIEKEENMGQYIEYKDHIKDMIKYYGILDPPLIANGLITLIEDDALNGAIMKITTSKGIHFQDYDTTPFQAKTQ
#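 NADH formation kinetics: reaction with 30 uM PGE2 and 1 mM NAD+ (final), 20 nM enzyme, Tris-HCl pH 8 with Tween 20, after 15 min compound preincubation at room temperature. Fluorescence change, last versus first of five reads.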
# IMPase cell inh: membrane-permeable compound that blocks inositol monophosphatase | AID 901 | 120,000 tested, under 10 active | P97697 | CHO-M1 cells, IP1 accumulation, HTRF TR-FRET ratio | inhibition (IP1 accumulation), % at 46.1 µM; active = well fitted curve in the direction sought with a large enough effect in the signal ratio, not every such curve was filed as active; inconclusive = small, poorly fitted or top-dose-only effect, or a change in a side signal; inactive = no such curve, though single readings can be large or run the other way; the % refers to the signal ratio;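 also: cells stimulated with carbachol in lithium chloride buffer; plate controls were DMSO basal wells for no effect and reference inhibitor wells for full effect; higher means more IMPase inhibition seen as more IP1 and lower FRET ratio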
# Target sequence (P97697 whole entry, looked up): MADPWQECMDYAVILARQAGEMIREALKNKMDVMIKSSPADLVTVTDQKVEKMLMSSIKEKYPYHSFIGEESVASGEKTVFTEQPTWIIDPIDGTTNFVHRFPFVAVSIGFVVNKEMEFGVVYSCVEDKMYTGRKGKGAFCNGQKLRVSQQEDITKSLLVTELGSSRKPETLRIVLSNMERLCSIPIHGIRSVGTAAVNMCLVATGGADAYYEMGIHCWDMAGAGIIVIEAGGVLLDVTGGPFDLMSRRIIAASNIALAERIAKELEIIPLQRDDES
#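 In this qHTS, compounds (final up to 46 uM) act on CHO-M1 cells that are then activated through the M1 receptor with carbachol, in pH 7.4 buffer containing 50 mM LiCl, for 30 min. IP1 accumulation is quantified by the IP-One immunoassay.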
# PNC assembly inh: perinucleolar compartment assembly inhibition. AID 2417. activity change (PNC), negative = inhibition, % at 10 µM. actives 3.1% (n = 140,000). PC3M PTB-GFP, PNC prevalence imaging, 16 h; active compounds read low;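 active = readout at or below -70, meaning at least 70% loss of cells showing the perinucleolar compartment, a nuclear body marking cancer cells; inconclusive = readout between -30 and a set limit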;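 also: plate controls were DMSO wells for no effect and camptothecin positive control wells for full effect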
#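 Compounds are pinned in duplicate onto adhered PC3M cells stably expressing GFP-tagged PTB and incubated 16 h at 37 C. Cells are then fixed, nuclei stained with Hoechst, and PNC-positive cells counted.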
# ALOX12 inhib: 12-hLO (ALOX12) enzyme inhibition; P18054; purified 12-hLO, xylenol orange hydroperoxide absorbance; Potency, µM (doses to about 57.1 µM), without a hit: top-dose activity change, negative = inhibition, usual class: inhibitors; actives 0.12% (n = 150,000); also: potency is read from the fitted curve at half-maximal effect; nearly all actives have a fitted effect of over 55% in size
#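 Lipoxygenase turnover measured by absorbance at 573 and 405 nm after Fe-XO development. Human 12hLO 150 nM, arachidonate 40 uM, pH 7.0 Hepes buffer with detergent; 15 min compound preincubation, 30 min reaction.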
# IMPase Li inh: IMPase inhibition in cells with lithium potentiation | CHO-M1 cells, IP1 TR-FRET (IP-One), carbachol + lithium | Potency, µM (series often up to 59.4 µM), for the others: top-dose activity, negative = IMPase inhibition, hits mostly inhibitors | actives 0.35% (n = 210,000);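 also: IP1 builds up when IMPase is blocked and the TR-FRET signal falls; potency is read from the fitted curve at half-maximal effect; plate controls were basal vehicle for no effect and high inhibitor control for full effect; nearly all actives have a fitted effect of over 50% in size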
#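 CHO cells stably expressing M1 receptor (2000/well, cultured 16–30 h) treated 30 min at 37C with compound plus low lithium. Cytosolic IP1 by TR-FRET (665/620 ratio and 620 channel) after 10 min lysis; AC50 by Hill fit.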
# An asterisk follows results filed as active; ? = inconclusive; · = not tested or not shown; [ ] = another dose, or the depositor's remark. Hits are enriched below; roughly 11% of the tested compounds scored in any of these assays. Unless noted, calls follow the shape of the dose curve; as a rule, active = well fitted curve in the direction sought with a large enough effect; inconclusive = small, poorly fitted or top-dose-only effect, or another doubt; inactive = no such curve, though single readings can be large; an effect the other way counts as inactive or inconclusive. Unless noted, % is scaled to controls: 0 for no effect and ±100 for the full control effect.
SMILES,ALDH1A1 block,HPGD inh,IMPase cell inh,PNC assembly inh,ALOX12 inhib,IMPase Li inh
O=C(Nc1ccc2c(c1)OCO2)c1cccs1,?,25µM*,22,-9,-18%,-6%[38.3 µM]
O=C(Nc1ccc(NC(=O)C2CC2)nc1)c1cccs1,-4%,-8%,-8,-107*,5%,4%[38.3 µM]
COc1ccc(Cc2n[nH]c(=S)n2C)cc1Br,-8%,·,·,·,·,18%
CCOC(=O)C1=C(O)c2ccccc2C(=O)/C1=C\c1ccc(CC)cc1,19µM*,0.89µM*,9,-16,?,17%
O=C(Nc1ccccc1Cl)c1cc(S(=O)(=O)N2CCCCC2)ccc1N1CCOCC1,-4%,-21%,6,25,-5%,3%[38.3 µM]
COc1cc(OC)cc(C(=O)N2CCN(C(=O)COc3ccccc3)CC2)c1,·,·,7,·,·,·
O=C1N/C(=C/c2ccc(N3CCOCC3)o2)C(=O)N1c1cccc(Cl)c1,18µM*,·,·,·,·,24%
Cc1cc(C)nc(SCc2nnc(SCC(=O)Nc3nccs3)n2C)n1,7%,-17%,-3,-100*,4%,4%
COc1cc(C2NC(=S)NC(c3ccccc3)=C2C(C)=O)cc(Cl)c1OCC(=O)O (stereo not drawn),?,-20%,5,92,-5%,5%[38.3 µM]
CCN1C(C)=C(C(=O)OC)C(c2ccccc2)N2C(=O)[C@@]3(C(=O)OC)O[C@@]12C1C(=O)CCCC13 (stereo partly drawn),-1%[13.5 µM],·,·,·,·,·
CCOC(=O)c1nc2sc(C)c(C)c2c(=O)[nH]1,?,?,-10,27,-1%,-9%[38.3 µM]
Cc1c(C(=O)O)cccc1-n1c(C)cc(C=O)c1C,22µM*,·,·,·,·,0%
CCn1c2ccccc2c2cc(NC(=O)CSc3nnc(C4CC4)n3Cc3ccco3)ccc21,18µM*,?,1,-24,-7%,13%
CC1CCN(S(=O)(=O)c2ccc(NC(=O)Cn3nnc(-c4ccccc4)n3)cc2)CC1,4%,-3%,3,-100*,-5%,4%[38.3 µM]
COc1ccc2c(c1)O[C@H](c1ccc3c(c1)OCO3)[C@@H](OC(=O)NCc1ccco1)C2=O,-15%,-11%,·,·,·,18%
CCC(C)NC(=O)c1c(F)c(F)c(F)c(F)c1F (stereo not drawn),2%,-13%,-7,34,2%,-4%
FC(F)(F)c1cnc(NNC(=S)Nc2ccccc2Cl)c(Cl)c1,1.5µM*,·,4,1,-7%,·
S=C(Nc1ccccc1)N1CCn2c1nc1ccccc12,-9%,16µM*,8,-2,-1%,-7%[38.3 µM]
O=c1oc2ccccc2c2oc3cc(O)c(O)cc3c12,-5%,?,·,·,-26%,-9%
CC(=O)Cn1ncc(Br)c(Br)c1=O,3.5µM*,·,·,·,·,-21%
NC(=[SH+])N=N/C=C1/C=CC=CN1.O=S(=O)(O)O.[Fe],?,-11%,·,·,·,-5%
CCCNC1=C(N(C(C)=O)c2cccc(F)c2)C(=O)c2ccccc2C1=O,18%,-4%,·,-90*,-1%,-2%
COC(=O)N1C2=C(c3ccccc3[C@@H]1CC(=O)Nc1ccc3ccc4cccc5ccc1c3c45)[C@@H]1C(=O)N(c3ccccc3)C(=O)[C@@H]1[C@H](C)C2,10%[13.5 µM],?,·,·,-15%[11.4 µM],10%
CC(C)CN1CCC2(CC1)CCN(C(=O)c1cc(C(F)(F)F)cc(C(F)(F)F)c1)CC2,1%,-8%,·,·,-14%,27%
CC1(C)CC[C@]2(C(=O)O)CC[C@]3(C)C(=CCC4[C@@]5(C)CC[C@H](O)C(C)(C)C5[C@H](O)C[C@]43C)C2C1 (stereo partly drawn),0%,-3%,-2,·,-1%,15%
SMILES,ALDH1A1 block,HPGD inh,IMPase cell inh,PNC assembly inh,ALOX12 inhib,IMPase Li inh
CC(NC(=O)C1CCC1)c1ccc(Br)cc1 (stereo not drawn),5%,-28%,·,-25,-5%,20%
COc1ccc2c(=O)c(OC)c(-c3ccccc3)oc2c1,?,?,·,·,-13%,4%
CCC(C)NC(=O)Cn1c(=O)n(Cc2ccc(C(=O)NCc3ccc(C)cc3)cc2)c(=O)c2ccccc21 (stereo not drawn),·,·,4,·,·,·
Cc1ccc(/C=N/NC(=O)Cc2cccn2C)s1,3%,7.1µM*,·,20,-7%,22%
Cc1cccc(-n2c(C)cc(/C=C3/C(=N)N4C(c5ccccc5)=CSC4=NC3=O)c2C)c1,4%,-25%,·,5,2%,3%
Cc1ccc(Nc2ncnc(N)n2)cc1,-2%,·,·,·,·,2%
CS(=O)(=O)N1N=C(c2ccco2)CC1c1ccc(Cl)cc1 (stereo not drawn),8.9µM*,-7%,-7,12,-17%,0%
